CRFR2-BP antag: CRF-BP/CRF-R2 complex antagonism; inhibition, % at 11.8 µM; HEK293 CRF-R2/CRF-BP, CRF-induced calcium fluorescence; AID 588475; hit rate 0.59% among 350,000;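 active means inhibition of the ligand-induced calcium signal above about 50% at the single tested concentration, limit read from the data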
PfGluPho inh: PfG6PD (Plasmodium falciparum) enzyme inhibition. PfGluPho enzyme, NADPH resazurin-diaphorase fluorescence. inhibition, % at 20 µM. hit rate 0.78% among 350,000. AID 504690;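 active means inhibition reaching at least a set limit at 20 µM in the primary screen, cut at about 59% in these data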;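 further: 0% = DMSO wells with substrate and 100% = DMSO wells lacking glucose-6-phosphate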
aDG glyco up: alpha-DG glycosylation activation | Pro5-aDG cells, alpha-DG glycosylation AlphaScreen (IIH6); 0% Pro5, 100% B10-LARGE cell signal | activation, % at 10 µM | hit rate 0.22% among 360,000 | AID 624168;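 active means activation of at least 8% versus controls, or a plate z-score of at least 8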;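 further: Pro5 are CHO cells carrying HIG-tagged alpha-DG that lacks glycosylation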
H9c2 protect: modulators protecting cardiomyocytes from myocardial damage; H9c2 cardiomyocytes, H2O2 injury protection, ATPLite, 2 h; protection from H2O2 cell death, % at 20 µM; hit rate 0.63% among 360,000; AID 588492;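 active means compounds giving at least 50% protection of heart cells from peroxide-induced death in the single-dose screen, raw or plate-pattern-corrected value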;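 further: 0% = DMSO wells with peroxide and 100% = DMSO wells without peroxide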
CRFR2-BP ag: CRF-BP/CRF-R2 complex agonism; HEK293 CRF-R2/CRF-BP, calcium dye fluorescence (FLIPR); percent of saturating CRF peptide response; activation, % at 13.2 µM; hit rate 0.46% among 350,000; AID 588473;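 active means activation of at least 50%, plus an integration ratio under a set limit after plate pattern correction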;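 further: plate controls were neutral control wells without compound for no effect and CRF at EC100 for full effect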
FAS-TE inh: FAS thioesterase (human) inhibition; P49327; recombinant FAS-TE, OMFH fluorogenic substrate, fluorescence endpoint; inhibition, % at 15 µM; hit rate 0.67% among 360,000; AID 602261;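 active means compounds whose normalised, plate-corrected inhibition of enzyme fluorescence in the single-dose primary screen is 50% or more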;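 further: 0% = DMSO with enzyme and 100% = substrate without enzyme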
* = called active by the depositor; nt = not tested or not shown. An excerpt weighted towards active compounds, which were near 3.2% of everything screened.

SMILES | CRFR2-BP antag | PfGluPho inh | aDG glyco up | H9c2 protect | CRFR2-BP ag | FAS-TE inh
Cc1ccc(N2C(=O)NC(=O)/C(=C\c3ccoc3)C2=O)cc1 | -76 | 10 | 0 | -1 | 54* | -9
CCN(CCO)c1ccc(N=Cc2c(O)n(C)c(=S)[nH]c2=O)cc1 | -102 | 42 | 0 | -7 | 87* | -25
COc1cc(/C=C/c2nc3ccccc3c(=O)n2-c2ccc(O)cc2)ccc1O | -10 | 32 | 0 | 66* | 2 | 1
C[C@]12CCC3C(CC[C@H]4C[C@@H](O)CC[C@]34C)C1C[C@@H](Br)[C@H]2O (some centres not stated) | nt | nt | 0 | 3 | nt | 0
COc1ccc(NC(=O)c2cn(CCC#N)nc2-c2ccc(OC)c(OC)c2)cc1 | -9 | -13 | 0 | -2 | 1 | -2
O=C1NC(=O)C(=Cc2ccc(-c3ccc(S(=O)(=O)N4CCOCC4)cc3)o2)C(=O)N1 | -7 | 73* | 0 | -1 | -1 | -10
O=C(OC1CC2CCC(N2)C1C(=O)O)c1ccccc1 (configuration not stated) | -1 | 11 | 0 | 10 | 0 | -1
COC(=O)C1=C(c2ccc(F)cc2OCc2ccccc2)C[C@@H]2CC[C@H]1N2C(=O)NCc1ccccc1Br | 16 | 7 | 1 | -3 | 1 | 19
Cc1ccc2c(c1)Oc1ccccc1N=C2 | 65* | 10 | 0 | 2 | 1 | -4
CN1CC=C(/C=C/c2ccc(-c3ccccc3)cc2)CC1 | -4 | 12 | nt | nt | 2 | nt
CCn1nc(-c2ccccc2)nc2c(=O)n(C)c(=O)nc1-2 | -27 | 95* | 0 | 8 | 7 | -7
CCN1CCN(c2cn[nH]c(=O)c2Cl)CC1 | 8 | -9 | 0 | 2 | -2 | -6
CN(Cc1cccc(-c2ccncc2)c1)C(=O)Oc1ccccc1Cc1ccccc1 | nt | nt | 1 | nt | nt | 22
CN(C)C1C(=O)C(C(N)=O)=C(O)C2(O)C(=O)C3=C(O)c4c(O)cccc4C(C)(O)C3C(O)C12 (configuration not stated) | -27 | 38 | 0 | -6 | 1 | -4
CC1CCCCC12C(=O)NC(=O)NC2=O (configuration not stated) | -18 | -7 | 0 | 6 | 3 | -8
CCOC(=O)c1c(N)n(CCCOC(=O)c2ccco2)c2nc3ccccc3nc12 | -12 | 8 | 14* | -33 | -2 | -1
CN(C)c1ccc(/C=C/[N+](=O)[O-])cc1 | -118 | 20 | 0 | 14 | 101* | -11
CNc1cc(Cl)c2nonc2c1[N+](=O)[O-] | 75* | 23 | -1 | -20 | 1 | 35
O=P(Nc1ccccc1)(Oc1ccccc1)Oc1ccccc1 | -11 | 11 | 0 | 54* | 0 | 18
CCC1(CCC(C)C)C(=O)NC(=S)NC1=O | -16 | -18 | 0 | 0 | 3 | -4
CCCCC(=O)N/N=C/c1c(O)n(CCc2ccccc2)c(=O)[nH]c1=O | 22 | -19 | 0 | 18 | 1 | 13
COc1ccc(OC)c(NP(=O)(Oc2ccccc2)Oc2ccccc2)c1 | 9 | -23 | 0 | 8 | -1 | 21
CCN(CC)c1ccc(N=Cc2c(O)n(CCc3ccc(OC)c(OC)c3)c(=O)[nH]c2=O)cc1 | -115 | 5 | 0 | -5 | 127* | -76
CCOC(=O)Cn1cc(C=C2C(=O)N(C)C(=O)N(C)C2=O)c2ccccc21 | -49 | -6 | 1 | 8 | 66* | -3
Cc1ccc(S(=O)(=O)c2nc(-c3ccccc3Cl)oc2N(C)C2CCN(C)CC2)cc1 | -35 | 6 | 3 | -11 | -1 | 3
SMILES | CRFR2-BP antag | PfGluPho inh | aDG glyco up | H9c2 protect | CRFR2-BP ag | FAS-TE inh
COC(=O)C1=C(c2ccccc2OCc2ccccc2)C[C@@H]2CC[C@H]1N2C(=O)NCc1ccc(F)cc1 | 18 | 12 | 1 | 4 | -1 | 17
O=C1NC(=O)C(=Cc2cn(CCOc3ccc4c(c3)OCO4)c3ccccc23)C(=O)N1 | -57 | 4 | 0 | 18 | 59* | -8
COc1ccc(-n2c(/C=C/c3ccc(O)c(O)c3)nc3ccccc3c2=O)cc1 | -5 | 9 | 0 | 57* | 3 | 2
C=CCN1C[C@@H](C)N(C(c2ccc(C(=O)N(CC)CC)cc2)c2cccc(OC)c2)C[C@@H]1C (some centres not stated) | -5 | 5 | 0 | -5 | 1 | 0
C=CC(=O)OCCO | 3 | -7 | 1 | 3 | 0 | -10
CC(C)c1oc(=O)cc2c1[C@@H](O)[C@H]1OC(=O)[C@@]3(C)C[C@@H](O)[C@@H](O)[C@@]2(C)C13 (some centres not stated) | 4 | -4 | 0 | 10 | -1 | -11
Cc1sc2nc(COC(=O)Cc3ccccc3)[nH]c(=O)c2c1C | -2 | 2 | 0 | 53* | 0 | -2
NC(=O)c1ccc(N=Cc2c(O)n(Cc3ccco3)c(=O)[nH]c2=O)cc1 | 2 | 25 | 0 | -10 | 1 | -3
C=C1C(C)C2C(Cc3ccccc3)NC(=O)C23C(OC(C)=O)C=CC(C)(O)CC(C)CC=CC3C1O (configuration not stated) | -17 | 4 | 0 | 6 | 3 | -7
Cc1cccc(C)c1OC(=O)Cc1ccccc1 | -10 | -4 | 1 | -4 | 2 | 10
S=P1(Oc2ccccc2)Nc2ccccc2N1 | 13 | 10 | 0 | 6 | -1 | -2
CCCCn1c(O)c(/C=C/C=Nc2ccccc2)c(=O)[nH]c1=O | -134 | 28 | 0 | 10 | 113* | -11
Cc1nc(C)c(C(=O)NN=Cc2ccc(N(CCCl)CCCl)cc2)s1 | 10 | 8 | 1 | 6 | -10 | -4
COC(=O)C1=C(c2ccc3ccccc3c2)C[C@@H]2CC[C@H]1N2C(=O)NC1CCCCC1 | 15 | 9 | 0 | -2 | -2 | 8
CC1=C(C)CC2(C(=O)NC(=S)NC2=O)C(C)C1 (configuration not stated) | -140 | 10 | 0 | 2 | 150* | -3
CC1=CC2OC3CC4OC(=O)C=CC=CC(=O)OCCC(C)C(O)C(=O)OCC2(CC1)C4(C)C31CO1 (configuration not stated) | 36 | 15 | 0 | 57* | -2 | -7
O=c1[nH]c(O)c(/C=C2/C=CC(c3cc(Cl)ccc3Cl)=N2)c(=O)[nH]1 | -102 | 8 | 0 | -16 | 103* | -5
